# Test results as given in PubChem BioAssay (NCI).
# This is part of a sample that, as a whole, favours compounds with a hit. Of some 79,000 tested, about 15% had one in any assay. Unmarked numbers belong to inactive results. Calls of active or inactive are those of the source. No stated cut-off is given here; in the data, active means growth inhibition above about 70%; inactive means the rest.
# How the values were obtained:
# [1] = NCI Yeast Anticancer Drug Screen. Data for the wt2 strain (AID 169);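 further: 0% = growth of vehicle-treated yeast cultures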; settings: S. cerevisiae wt2 strain growth inhibition, active compounds read high
# In short: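 Growth of compound-treated yeast is measured and expressed as inhibition relative to vehicle-only controls.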
# [2] = NCI Yeast Anticancer Drug Screen. Data for the mlh1 strain (AID 171);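 further: 0% = growth of vehicle-treated control cultures of the same strain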; settings: S. cerevisiae mlh1 strain growth inhibition, active compounds read high
# In short: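 Test agents were incubated with yeast bearing a defined DNA damage repair or cell cycle control alteration; values are growth inhibition normalised to vehicle-treated cultures.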
# [3] = NCI Yeast Anticancer Drug Screen. Data for the sgs1 strain (AID 173);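 further: 0% = growth of vehicle-only control cultures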; settings: S. cerevisiae sgs1 mutant, active compounds read high
# In short: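 Strain with an altered DNA repair or cell cycle pathway exposed to compound. Growth then measured. Value = inhibition versus vehicle control.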
# [4] = NCI Yeast Anticancer Drug Screen. Data for the mlh1 rad18 strain (AID 175); settings: S. cerevisiae mlh1 rad18 strain growth inhibition, active compounds read high
# In short: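 A repair-deficient yeast strain is exposed to test compound, and growth is scored relative to vehicle-treated controls.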
# [5] = NCI Yeast Anticancer Drug Screen. Data for the rad18 strain (AID 177); settings: S. cerevisiae rad18 mutant growth inhibition, active compounds read high
# In short: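 DNA-repair-defective yeast; compound treatment; growth inhibition scored against vehicle.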
# [6] = NCI Yeast Anticancer Drug Screen. Data for the rad52 strain (AID 147);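 further: 0% = growth of vehicle-treated control cultures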; settings: S. cerevisiae rad52 mutant growth inhibition, active compounds read high
# In short: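 Growth of repair-deficient yeast cells was compared between compound-treated and vehicle-treated cultures to give percent inhibition.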
# [7] = NCI Yeast Anticancer Drug Screen. Data for the wt1 strain (AID 149);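 further: 0% = growth of vehicle-treated wt1 cultures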; settings: S. cerevisiae wt1 strain (SPY 50644) growth inhibition, active compounds read high
# In short: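 The wt1 strain was treated with compounds, and growth was compared with vehicle-treated cultures to give inhibition.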
# [8] = NCI Yeast Anticancer Drug Screen. Data for the rad50EPP+ strain (AID 151);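 further: 0% = growth of vehicle-treated control cultures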; settings: S. cerevisiae rad50 mutant strain, active compounds read high
# In short: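 Measured: growth inhibition of rad50EPP+ yeast. Reference: vehicle-treated controls. Screen uses strains with defined genetic alterations in DNA damage repair or cell cycle control.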
# [9] = NCI Yeast Anticancer Drug Screen. Data for the mgt1 strain (AID 153); settings: S. cerevisiae mgt1 mutant growth inhibition, active compounds read high
# In short: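 Compounds were applied to mgt1 mutant yeast, and growth was then compared against vehicle-treated control cultures to give percent inhibition.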
# [10] = NCI Yeast Anticancer Drug Screen. Data for the rad50 strain (AID 155);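 further: 0% = growth of vehicle-only cultures of the same strain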; settings: S. cerevisiae rad50 strain growth inhibition, active compounds read high
# In short: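 Cells are treated with compound, grown, and their growth is then scored against vehicle-only cultures of the same repair-deficient yeast strain.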
# [11] = NCI Yeast Anticancer Drug Screen. Data for the mec2-1 strain (AID 157); settings: S. cerevisiae mec2-1 strain, active compounds read high
# In short: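 Compounds were applied to mec2-1 yeast cells. Their growth was then compared with that of vehicle-treated cultures to give growth inhibition.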
# [12] = NCI Yeast Anticancer Drug Screen. Data for the rad14 strain (AID 159);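 further: 0% = growth of vehicle-treated control cultures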; settings: S. cerevisiae rad14 strain growth inhibition, active compounds read high
# In short: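 Readout: yeast growth inhibition, referenced to vehicle-only cultures. Strain bears a defined alteration in DNA damage repair.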
# [13] = NCI Yeast Anticancer Drug Screen. Data for the sgs1 mgt1 strain (AID 161);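 further: 0% = growth of cultures given vehicle only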; settings: S. cerevisiae sgs1 mgt1 strain, active compounds read high
# In short: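 Growth of a repair-deficient yeast mutant was monitored after compound treatment and expressed as inhibition relative to vehicle-treated cultures.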
# [14] = NCI Yeast Anticancer Drug Screen. Data for the CLN2oe strain (AID 163);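 further: 0% = growth of vehicle-only control cultures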; settings: S. cerevisiae CLN2oe strain, active compounds read high
# In short: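 Cells of an engineered yeast line with disturbed cell-cycle regulation are treated with compound. Inhibition of growth is then calculated relative to the vehicle-treated reference.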
# [15] = NCI Yeast Anticancer Drug Screen. Data for the cln2 rad14 strain (AID 165);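 further: 0% = growth equal to vehicle treated cultures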; settings: S. cerevisiae cln2 rad14 strain, active compounds read high
# In short: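 Strain: cln2 rad14 yeast, altered in cell cycle control and DNA damage repair. Read-out: growth inhibition vs vehicle.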
# [16] = NCI Yeast Anticancer Drug Screen. Data for the bub3 strain (AID 167); settings: S. cerevisiae bub3 mutant strain, active compounds read high
# In short: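 Part of a panel of yeast mutants defective in DNA damage repair or cell cycle regulation. Each strain is grown with compound, and inhibition is calculated relative to solvent-treated cultures.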
# [17] = at 5.0 µM (retest, dose inferred, filed as 0.5)
# [18] = at 50.0 µM (retest, dose inferred, filed as 5.0)
smiles,measurement,setting,value
COc1ccc2ccc3ccccc3c2c1C=O,growth inhibition,[1]; at 1.2 µM,-3%
same,growth inhibition,[1]; at 3.7 µM,4%
same,growth inhibition,[1]; at 11.0 µM,-4%
same,growth inhibition,[1]; at 33.0 µM,-4%
same,growth inhibition,[1]; at 100.0 µM,77% (active)
same,growth inhibition,[2]; at 1.2 µM,-6%
same,growth inhibition,[2]; at 3.7 µM,-5%
same,growth inhibition,[2]; at 11.0 µM,-5%
same,growth inhibition,[2]; at 33.0 µM,-6%
same,growth inhibition,[2]; at 100.0 µM,29%
same,growth inhibition,[3]; at 1.2 µM,-4%
same,growth inhibition,[3]; at 3.7 µM,-1%
same,growth inhibition,[3]; at 11.0 µM,4%
same,growth inhibition,[3]; at 33.0 µM,10%
same,growth inhibition,[3]; at 100.0 µM,50%
same,growth inhibition,[4]; [17],14%
same,growth inhibition,[4]; [18],89% (active)
same,growth inhibition,[4]; at 50.0 µM,57.1%
same,growth inhibition,[5]; at 1.2 µM,-2%
same,growth inhibition,[5]; at 3.7 µM,2%
same,growth inhibition,[5]; at 11.0 µM,3%
same,growth inhibition,[5]; at 33.0 µM,9%
same,growth inhibition,[5]; at 100.0 µM,83% (active)
c1ccc(-c2ccnc3c2ccc2c(-c4ccccc4)ccnc23)cc1,growth inhibition,[6]; at 1.2 µM,4%
same,growth inhibition,[6]; at 3.7 µM,21%
same,growth inhibition,[6]; at 11.0 µM,50%
same,growth inhibition,[6]; at 33.0 µM,99% (active)
same,growth inhibition,[6]; at 100.0 µM,99% (active)
same,growth inhibition,[7]; at 1.2 µM,5%
same,growth inhibition,[7]; at 3.7 µM,-4%
same,growth inhibition,[7]; at 11.0 µM,9%
same,growth inhibition,[7]; at 33.0 µM,97% (active)
same,growth inhibition,[7]; at 100.0 µM,97% (active)
same,growth inhibition,[8]; at 1.2 µM,2%
same,growth inhibition,[8]; at 3.7 µM,-4%
same,growth inhibition,[8]; at 11.0 µM,22%
same,growth inhibition,[8]; at 33.0 µM,97% (active)
same,growth inhibition,[8]; at 100.0 µM,97% (active)
same,growth inhibition,[9]; at 1.2 µM,10%
same,growth inhibition,[9]; at 3.7 µM,-9%
same,growth inhibition,[9]; at 11.0 µM,63%
same,growth inhibition,[9]; at 33.0 µM,98% (active)
same,growth inhibition,[9]; at 100.0 µM,97% (active)
same,growth inhibition,[10]; at 1.2 µM,7%
same,growth inhibition,[10]; at 3.7 µM,13%
same,growth inhibition,[10]; [17],2%
same,growth inhibition,[10]; at 11.0 µM,67%
same,growth inhibition,[10]; at 33.0 µM,98% (active)
same,growth inhibition,[10]; [18],97% (active)
same,growth inhibition,[10]; at 50.0 µM,91.2% (active)
same,growth inhibition,[10]; at 100.0 µM,97% (active)
same,growth inhibition,[11]; at 1.2 µM,22%
same,growth inhibition,[11]; at 3.7 µM,24%
same,growth inhibition,[11]; [17],-31%
same,growth inhibition,[11]; at 11.0 µM,53%
same,growth inhibition,[11]; at 33.0 µM,99% (active)
same,growth inhibition,[11]; [18],98% (active)
same,growth inhibition,[11]; at 50.0 µM,92.8% (active)
same,growth inhibition,[11]; at 100.0 µM,96% (active)
same,growth inhibition,[12]; at 1.2 µM,-6%
same,growth inhibition,[12]; at 3.7 µM,-17%
same,growth inhibition,[12]; at 11.0 µM,54%
same,growth inhibition,[12]; at 33.0 µM,98% (active)
same,growth inhibition,[12]; at 100.0 µM,97% (active)
same,growth inhibition,[13]; [17],23%
same,growth inhibition,[13]; [18],97% (active)
same,growth inhibition,[13]; at 50.0 µM,92.1% (active)
same,growth inhibition,[14]; at 1.2 µM,-8%
same,growth inhibition,[14]; at 3.7 µM,-20%
same,growth inhibition,[14]; at 11.0 µM,50%
same,growth inhibition,[14]; at 33.0 µM,98% (active)
same,growth inhibition,[14]; at 100.0 µM,98% (active)
same,growth inhibition,[15]; [17],48%
same,growth inhibition,[15]; [18],96% (active)
same,growth inhibition,[15]; at 50.0 µM,92% (active)
same,growth inhibition,[16]; at 1.2 µM,24%
same,growth inhibition,[16]; at 3.7 µM,27%
same,growth inhibition,[16]; [17],11%
same,growth inhibition,[16]; at 11.0 µM,60%
same,growth inhibition,[16]; at 33.0 µM,98% (active)
same,growth inhibition,[16]; [18],96% (active)
same,growth inhibition,[16]; at 50.0 µM,90.3% (active)
same,growth inhibition,[16]; at 100.0 µM,97% (active)
same,growth inhibition,[1]; at 1.2 µM,0%
same,growth inhibition,[1]; at 3.7 µM,-3%
same,growth inhibition,[1]; at 11.0 µM,11%
same,growth inhibition,[1]; at 33.0 µM,98% (active)
same,growth inhibition,[1]; at 100.0 µM,97% (active)
same,growth inhibition,[2]; at 1.2 µM,-7%
same,growth inhibition,[2]; at 3.7 µM,-8%
same,growth inhibition,[2]; at 11.0 µM,46%
same,growth inhibition,[2]; at 33.0 µM,98% (active)
same,growth inhibition,[2]; at 100.0 µM,98% (active)
same,growth inhibition,[3]; at 1.2 µM,12%
same,growth inhibition,[3]; at 3.7 µM,11%
same,growth inhibition,[3]; at 11.0 µM,62%
same,growth inhibition,[3]; at 33.0 µM,98% (active)
same,growth inhibition,[3]; at 100.0 µM,96% (active)
same,growth inhibition,[4]; [17],-32%
same,growth inhibition,[4]; [18],97% (active)
same,growth inhibition,[4]; at 50.0 µM,90.3% (active)
same,growth inhibition,[5]; at 1.2 µM,9%
same,growth inhibition,[5]; at 3.7 µM,12%
same,growth inhibition,[5]; at 11.0 µM,49%
same,growth inhibition,[5]; at 33.0 µM,98% (active)
same,growth inhibition,[5]; at 100.0 µM,97% (active)
